The text below walks through data of article PMC5540273 (PLoS ONE, 2017).
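Note: KINOMEscan kinase panel screen.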

The subject of the first test is CSNK1A1L. The note with it: concentration: 1 μM, replicates: in singlicate; n = 1.
In the case of `COCCOCCOc1cc2ncc3c4ccc(C#N)cc4[nH]c3c2cc1OC`, the “%Inh” value came to 8%. The same measure, in the same setting: to `COc1cccc(-c2ccc3c(NC(=O)C4CC4)n[nH]c3n2)c1` [SB-710903] belongs 12%. Still for that read-out and setting: the value for `Nc1ncc(-c2ccc3nccc(-c4ccncc4)c3c2)cc1S(=O)(=O)N1CCOCC1` [GSK1627798] was 7%; that for `Cc1ccc(C(=O)N2CC[C@@H](O)C2)cc1-n1c(C)cc(OCc2ccc(F)cc2F)c(Br)c1=O` was 0%; that for `O=C(O)C(F)(F)F.O=C(O)C(F)(F)F.O=c1[nH]ccc2nc(N[C@@H]3CCCNC3)nc(Nc3ccc(S(=O)(=O)N4CCOCC4)cc3)c12` [GSK2177277] was 99.7%. On to `COc1cc(Nc2nccc(-c3c(-c4cccc(NC(=O)c5c(F)cccc5F)c4)nn4ncccc34)n2)cc(OC)c1OC` [GSK327238], for which the “%Inh” value is reported as 7%. On to `COc1cccc(C2=C(Nc3ccc(Cl)c(C(=O)O)c3)C(=O)NC2=O)c1` [SB-390769], for which the “%Inh” value came to 5%.

For the compound `Cc1ccc(C(=O)Nc2ccc(Nc3ccnc4cc(-c5nccs5)ccc34)cc2O)cc1.Cl` [GW494702], the “%Inh” value was found to be 14%. Still for that read-out and setting: the value for `CCn1c(-c2nonc2N)nc2c(C#CC(C)(C)O)nc(OC[C@H](N)c3ccccc3)cc21` [GSK943949] was 0%; that for `COC(=O)Nc1nc2cc(Oc3ccc(NC(=O)Nc4cc(C(F)(F)F)ccc4F)cn3)ccc2[nH]1.Cl.Cl` [GW681170] was 0%; that for `Cl.Cl.NCC(NCc1ccc(-c2ccnc3[nH]ccc23)s1)c1ccccc1` (centres unmarked) [GSK1321565] was 16%.

With `O=c1[nH]cc(-c2ccc(N3CCOCC3)cc2)c2sc(-c3cn[nH]c3)cc12` [GSK2276055], the “%Inh” value stood at 44%. The same measure, in the same setting: the value for `c1ccc(-c2cnc3nccnn23)cc1` [AH20685] was 0%.

For `COc1cc(Nc2nccc(-c3c(-c4cccc(NC(=O)c5c(F)cccc5F)c4)nn4ccccc34)n2)cc(OC)c1OC` [GSK323521], the “%Inh” value worked out at 15%.

The next test deals with CSNK1A1. The note with it: concentration: 1 μM, replicates: in singlicate; n = 1.
For `Cc1ccc(C)c(NC(=O)NC2CCN(c3ccnc(Nc4ccc(F)cc4)n3)C2)c1` (centres unmarked) [GSK1379720], the “%Inh” value was found to be 0%. Regarding `Cl.Cl.NCC(NC(=O)c1cc(-c2ccccc2)c(-c2ccnc3[nH]ccc23)s1)c1ccccc1` (centres unmarked) [GSK1321561], the “%Inh” value was 95.7%. As to `CN(C)Cc1ccc(-c2ccc3c(Nc4ccc(Oc5ccccn5)cc4)ccnc3c2)o1` [GW567148], the “%Inh” value was found to be 0%. With `COc1cccc(C(=O)Nc2cccc(Oc3ccc4nc(NC(=O)C5CC5)cn4n3)c2)c1`, the “%Inh” value is 29%.

In the case of `CNC(=O)c1ccccc1Nc1nc(Nc2ccc(N3CCOCC3)cc2)ncc1Cl.Cl` [GSK1576028], the “%Inh” value worked out at 30%.

With `C[C@@H]1CC[C@@H](C(=O)Nc2ccccc2)CN1c1cc(-c2ccc3c(N)n[nH]c3c2)nc(N)n1` [GSK2286062], the “%Inh” value is recorded as 0%. On the same count and under the same terms, to `Cn1cc(-c2ccc3c(c2)CCN3C(=O)Cc2cccc(Cl)c2)c2c(N)ncnc21` [GSK2606590] belongs 20%. Still for that read-out and setting: to `FC(F)(F)c1ccc(/C=C/c2cncnc2Nc2ccc3[nH]c(Cc4ccccc4)nc3c2)cc1` [GW709199] belongs 33%; to `COc1cccc(NC(=O)NC2CCN(c3ccnc(Nc4cc(OC)c(OC)c(OC)c4)n3)C2)c1` (centres unmarked) [GSK1379763], 0%. Consider `Fc1ccc(-c2ncn(C3CCNCC3)c2-c2ccnc(Oc3ccc(-c4ccccc4)cc3)n2)cc1` [SB-245391], for which the “%Inh” value is 93.9%.

Take `Oc1cc(Nc2ccnc3cc(I)ccc23)ccc1F` [GW552771]: the “%Inh” value was 0%. Turning to `COC(=O)Nc1nc2ccc(Oc3ccc(NC(=O)Nc4cc(C(F)(F)F)ccc4F)cc3)cc2n1C.Cl` [GW692089], the “%Inh” value is 0%.

For `CC(=O)N1CCN(c2ccc(Nc3nccc(-c4sc(C(C)C)nc4-c4cccc(NS(=O)(=O)c5cccc(Cl)c5)c4)n3)cn2)CC1` [GSK1660437], the “%Inh” value is 23%.

As to `Cl.Cl.NCC(C(=O)Nc1cc(Br)c(-c2ccnc3[nH]ccc23)s1)c1ccccc1` (centres unmarked) [GSK1269851], the “%Inh” value came to 0%.

Consider `CC(C)(C)c1ccc2nccc(Nc3cccc(O)c3)c2c1` [GW856795], for which the “%Inh” value is reported as 26%. On to `NCCCC(NC(=O)c1cc(Br)c(-c2ccnc3[nH]ccc23)s1)c1ccccc1.O=C(O)C(F)(F)F.O=C(O)C(F)(F)F` (centres unmarked) [GSK1287544], for which the “%Inh” value is on record as 90%. Consider `Cl.c1ccc(-c2ccc3c(Nc4ccc5[nH]ncc5c4)ccnc3c2)nc1` [GW440137], for which the “%Inh” value was determined as 0%. For the compound `c1ccc(Oc2ccc(Nc3ccnc4cc(-c5ccc(CNCCN6CCOCC6)o5)ccc34)cc2)nc1` [GW567145], the “%Inh” value was determined as 0%.
